Results taken from PubChem BioAssay (Tox21).
Where “and” joins values, the source holds several entries; their conditions need not be identical. Identical values can stand only once. Records with an inconclusive call do not appear. Calls of active or inactive are those of the source. Unless noted, the call rests on the fitted dose curve; in most records, active means well fitted curve in the direction sought with a large enough effect in the repeat runs; inconclusive means weak or mixed curves; inactive means no such curve, though single readings can be large; an effect the other way counts as inactive or inconclusive.

How the values were obtained:
[1] = target: Aryl hydrocarbon receptor (Homo sapiens) (UniProt P35869); assay: qHTS assay to identify small molecule that activate the aryl hydrocarbon receptor (AhR) signaling pathway (AID 743085); further: nearly all actives have a fitted effect of over 15% in size; further: potency means the concentration at half of the fitted maximal effect;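 on activation: HG2L7.5c1 human HepG2 liver cells with stably integrated DRE-driven firefly reporter; series mostly up to about 70 µM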
Procedure, shortened: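 HepG2 cells stably carrying a 20-DRE firefly luciferase reporter (HG2L7.5c1) treated with compound for 24 hr at 37C. Luciferase read by ONE-Glo luminescence, with CellTiter-Fluor viability read first.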

[2] = qHTS assay to identify small molecule antagonists of the peroxisome proliferator-activated receptor gamma (PPARg) signaling pathway - cell viability counter screen (AID 743194); further: nearly all actives have a fitted effect of over 55% in size; further: potency means the concentration at half of the fitted maximal effect
Procedure, shortened: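 Cytotoxicity counter screen in PPARg-bla HEK293H cells, same wells as reporter assay. Compounds plus 50 nM rosiglitazone (final) for 17 h at 37 C, then viability read by CellTiter-Glo luminescence.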

[3] = qHTS assay for small molecule agonists of the antioxidant response element (ARE) signaling pathway - cell viability counter screen (AID 743203; calls by dose curve; further: nearly all actives have a fitted effect of over 55% in size; further: potency means the concentration at half of the fitted maximal effect)
Procedure, shortened: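 Viability counter screen: stably transfected ARE-bla HepG2 line, 16 hrs compound exposure at 37C/5% CO2, ATP-based CellTiter-Glo luminescence measured in the reporter wells.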

[4] = qHTS assay for small molecule activators of the heat shock response signaling pathway - cell viability counter screen (AID 743209); further: nearly all actives have a fitted effect of over 50% in size; further: potency means the concentration at half of the fitted maximal effect
Procedure, shortened: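 Viability of HSE-bla HeLa cells is measured with CellTiter-Glo in the wells already used for the reporter read. Compound exposure lasts 5 h at 37 C, and luminescence is read after 30 min at room temperature.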

[5] = qHTS assay to identify small molecule agonists of the peroxisome proliferator-activated receptor delta (PPARd) signaling pathway - cell viability counter screen (AID 743211); further: nearly all actives have a fitted effect of over 55% in size; further: potency means the concentration at half of the fitted maximal effect
Procedure, shortened: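 PPARd-bla HEK293H cells (3000/well) were pre-incubated 5 h at 37 C, then exposed to compound for 17 h at 37 C. After 2 h with LiveBLAzer substrate, CellTiter-Glo was added to the same wells; luminescence read after 30 min at room temperature.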

[6] = target: Peroxisome proliferator-activated receptor delta (Homo sapiens) (UniProt Q03181); assay: qHTS assay to identify small molecule antagonists of the peroxisome proliferator-activated receptor delta (PPARd) signaling pathway (AID 743215; active means well fitted inhibition curve with a large enough effect in the signal ratio in the repeat runs, not every such curve was filed as active; the % refers to the signal ratio;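 further: cells stimulated with agonist L165041 at 300 nM final during compound exposure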; further: potency means the concentration at half of the fitted maximal effect)
Procedure, shortened: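 Plated HEK293H PPARd-bla cells rested 5 h at 37 C and 5% CO2. Compound, then agonist L165041 at 300 nM final, was added; 17 h at 37 C followed. Substrate loading, 2 h room temperature, fluorescence measured.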

[7] = target: Bile acid receptor (Homo sapiens) (UniProt Q96RI1); assay: qHTS assay to identify small molecule agonists of the farnesoid-X-receptor (FXR) signaling pathway (AID 743220; active means well fitted activation curve with a large enough effect in the signal ratio in the repeat runs, not every such curve was filed as active; the % refers to the signal ratio)
Procedure, shortened: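 FXR-UAS-bla HEK 293T cells carrying a UAS-driven beta-lactamase reporter were plated for 5 h at 37C/5% CO2, then exposed to DMSO-dissolved Tox21 10K compounds for 16 h at 37C. A LiveBLAzer B/G FRET substrate was loaded for 2 h at room temperature before fluorescence reading.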

[8] = qHTS assay to identify small molecule antagonists of the farnesoid-X-receptor (FXR) signaling pathway - cell viability counter screen (AID 743221; active means well fitted cell-killing curve with a large enough effect in the repeat runs, not every such curve was filed as active; further: nearly all actives have a fitted effect of over 50% in size; further: potency means the concentration at half of the fitted maximal effect)
Procedure, shortened: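 GeneBLAzer FXR-UAS-bla HEK 293T cells, compound plus chenodeoxycholic acid (50 uM final), 16 h at 37 C. CellTiter-Glo added to the same wells after the beta-lactamase read; luminescence read after 30 min at room temperature as viability.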

[9] = qHTS assay to identify small molecule agonists of the farnesoid-X-receptor (FXR) signaling pathway - cell viability counter screen (AID 743218); further: nearly all actives have a fitted effect of over 45% in size; further: potency means the concentration at half of the fitted maximal effect
Procedure, shortened: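 Viability of FXR-bla HEK 293T cells is measured by ATP-based CellTiter-Glo luminescence following 16 h compound treatment at 37 C and a prior 2 h room-temperature beta-lactamase substrate step.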

[10] = qHTS assay to identify small molecule that activate the aryl hydrocarbon receptor (AhR) signaling pathway - cell viability counter screen (AID 743086); further: nearly all actives have a fitted effect of over 45% in size; further: potency means the concentration at half of the fitted maximal effect
Procedure, shortened: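 HepG2-AhR-luc (HG2L7.5c1) cells, 4000/well, treated 24 h at 37 C with compound; viability measured as CellTiter-Fluor fluorescence after 30 min in the same wells as the luciferase read.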

[11] = qHTS assay for small molecule agonists of the antioxidant response element (ARE) signaling pathway (AID 743202; active means well fitted activation curve with a large enough effect in the signal ratio in the repeat runs, not every such curve was filed as active; the % refers to the signal ratio; further: potency means the concentration at half of the fitted maximal effect)
Procedure, shortened: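 HepG2 ARE-bla reporter line, 2,000 cells/well; 5 h preincubation 37 C/5% CO2; compound (DMSO) 16 h 37 C; B/G FRET substrate 2 h RT; fluorescence intensity.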

[12] = target: Peroxisome proliferator-activated receptor delta (Homo sapiens) (UniProt Q03181); assay: qHTS assay to identify small molecule agonists of the peroxisome proliferator-activated receptor delta (PPARd) signaling pathway (AID 743212; calls by dose curve)
Procedure, shortened: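 Read-out: beta-lactamase FRET fluorescence after 2 h room-temperature incubation with LiveBLAzer B/G substrate. Cells were HEK293H carrying a UAS-bla reporter for PPARd, treated at 37 C with DMSO-dissolved compounds.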

[13] = qHTS assay to identify small molecule antagonists of the peroxisome proliferator-activated receptor delta (PPARd) signaling pathway - cell viability counter screen (AID 743213); further: nearly all actives have a fitted effect of over 50% in size; further: potency means the concentration at half of the fitted maximal effect
Procedure, shortened: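 In this counter screen, HEK293H cells carrying a UAS-beta-lactamase reporter are co-treated with test compounds and 300 nM L165041 (final) for 17 h at 37 C; cell viability is quantified by CellTiter-Glo luminescence.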

[14] = qHTS assay for small molecule activators of the heat shock response signaling pathway (AID 743210; active means well fitted activation curve with a large enough effect in the signal ratio in the repeat runs, with a control signal flat, not every such curve was filed as active; the % refers to the signal ratio;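 further: HeLa cells with beta-lactamase reporter driven by heat shock elements; series mostly up to about 63 µM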)
Procedure, shortened: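 Beta-lactamase reporter read-out: FRET substrate fluorescence after 2.5 h at RT, following 5 h compound treatment at 37 C of HeLa cells carrying HSE-driven bla reporter; quantitative HTS format.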

[15] = target: Vitamin D3 receptor (Homo sapiens) (UniProt P11473); assay: qHTS assay to identify small molecule agonists of the vitamin D receptor (VDR) signaling pathway (AID 743222; calls by dose curve)
Procedure, shortened: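 Fluorescence from cleaved LiveBLAzer B/G FRET substrate served as readout. VDR-bla cells had been treated 16 h at 37C with test compounds in DMSO, following a 4 h settling period, and substrate was loaded for 2 h at RT.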

[16] = target: Vitamin D3 receptor (Homo sapiens) (UniProt P11473); assay: qHTS assay to identify small molecule antagonists of the vitamin D receptor (VDR) signaling pathway (AID 743223; active means well fitted inhibition curve with a large enough effect in the signal ratio in the repeat runs, not every such curve was filed as active; the % refers to the signal ratio)
Procedure, shortened: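 VDR-bla cells were treated with compound plus 3 nM final 1alpha,25-dihydroxyvitamin D3 for 16 h at 37C. Beta-lactamase reporter read by B/G FRET substrate fluorescence after 2 h at room temperature. qHTS format.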

[17] = target: Peroxisome proliferator-activated receptor gamma (Homo sapiens) (UniProt P37231); assay: qHTS assay to identify small molecule agonists of the peroxisome proliferator-activated receptor gamma (PPARg) signaling pathway (AID 743094; active means well fitted activation curve with a large enough effect in the signal ratio in the repeat runs, not every such curve was filed as active; the % refers to the signal ratio)
Procedure, shortened: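 Reporter activation was scored by fluorescence of cleaved LiveBLAzer B/G substrate (1 h, room temperature) in PPARg-bla HEK293H cells previously treated 17 h at 37C with DMSO-dissolved compounds.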

[18] = target: Peroxisome proliferator-activated receptor gamma (Homo sapiens) (UniProt P37231); assay: qHTS assay to identify small molecule antagonists of the peroxisome proliferator-activated receptor gamma (PPARg) signaling pathway (AID 743191; calls by dose curve; further: potency means the concentration at half of the fitted maximal effect; nearly all actives have a fitted effect of over 30% in size)
Procedure, shortened: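 GeneBLAzer PPARg UAS-bla HEK293H cells, 5 h post-plating, exposed to compounds 17 h at 37C. LiveBLAzer B/G FRET substrate added for 1 h at room temperature; beta-lactamase reporter read by fluorescence intensity.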

Measured: Potency

Sequence of Aryl hydrocarbon receptor (Homo sapiens) (P35869 whole entry, looked up): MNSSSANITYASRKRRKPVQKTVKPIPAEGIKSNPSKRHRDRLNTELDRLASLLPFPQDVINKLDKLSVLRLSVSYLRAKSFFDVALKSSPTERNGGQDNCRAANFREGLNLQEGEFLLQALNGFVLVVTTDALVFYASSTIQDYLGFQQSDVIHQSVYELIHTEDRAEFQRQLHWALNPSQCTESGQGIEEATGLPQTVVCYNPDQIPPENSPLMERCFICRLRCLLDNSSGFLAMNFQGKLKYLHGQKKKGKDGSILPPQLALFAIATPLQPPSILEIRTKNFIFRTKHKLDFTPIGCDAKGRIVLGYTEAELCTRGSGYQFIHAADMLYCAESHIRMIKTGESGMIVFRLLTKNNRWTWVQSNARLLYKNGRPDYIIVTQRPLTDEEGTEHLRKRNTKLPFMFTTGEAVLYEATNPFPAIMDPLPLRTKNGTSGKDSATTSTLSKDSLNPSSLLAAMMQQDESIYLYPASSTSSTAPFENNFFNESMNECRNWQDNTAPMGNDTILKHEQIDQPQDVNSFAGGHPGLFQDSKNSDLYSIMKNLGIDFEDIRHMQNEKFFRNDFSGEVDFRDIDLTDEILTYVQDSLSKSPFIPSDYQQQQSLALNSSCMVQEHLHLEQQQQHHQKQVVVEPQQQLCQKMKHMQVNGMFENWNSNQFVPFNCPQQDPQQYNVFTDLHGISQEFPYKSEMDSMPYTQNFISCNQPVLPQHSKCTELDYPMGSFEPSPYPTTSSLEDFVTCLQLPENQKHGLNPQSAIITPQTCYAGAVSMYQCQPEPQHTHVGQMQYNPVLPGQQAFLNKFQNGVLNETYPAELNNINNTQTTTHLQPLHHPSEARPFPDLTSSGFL
Sequence of Vitamin D3 receptor (Homo sapiens) (P11473 whole entry, looked up): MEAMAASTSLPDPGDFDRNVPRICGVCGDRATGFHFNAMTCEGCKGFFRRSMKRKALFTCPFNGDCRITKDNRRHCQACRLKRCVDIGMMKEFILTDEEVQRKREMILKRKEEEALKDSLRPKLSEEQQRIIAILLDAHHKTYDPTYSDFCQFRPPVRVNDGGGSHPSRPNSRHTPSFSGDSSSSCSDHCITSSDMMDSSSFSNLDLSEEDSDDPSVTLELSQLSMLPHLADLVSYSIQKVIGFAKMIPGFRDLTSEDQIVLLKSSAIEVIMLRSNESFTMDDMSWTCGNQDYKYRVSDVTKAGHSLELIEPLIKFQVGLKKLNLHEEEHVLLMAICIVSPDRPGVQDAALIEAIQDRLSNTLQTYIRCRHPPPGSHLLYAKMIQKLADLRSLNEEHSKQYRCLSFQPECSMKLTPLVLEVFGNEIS
Sequence of Bile acid receptor (Homo sapiens) (Q96RI1 whole entry, looked up): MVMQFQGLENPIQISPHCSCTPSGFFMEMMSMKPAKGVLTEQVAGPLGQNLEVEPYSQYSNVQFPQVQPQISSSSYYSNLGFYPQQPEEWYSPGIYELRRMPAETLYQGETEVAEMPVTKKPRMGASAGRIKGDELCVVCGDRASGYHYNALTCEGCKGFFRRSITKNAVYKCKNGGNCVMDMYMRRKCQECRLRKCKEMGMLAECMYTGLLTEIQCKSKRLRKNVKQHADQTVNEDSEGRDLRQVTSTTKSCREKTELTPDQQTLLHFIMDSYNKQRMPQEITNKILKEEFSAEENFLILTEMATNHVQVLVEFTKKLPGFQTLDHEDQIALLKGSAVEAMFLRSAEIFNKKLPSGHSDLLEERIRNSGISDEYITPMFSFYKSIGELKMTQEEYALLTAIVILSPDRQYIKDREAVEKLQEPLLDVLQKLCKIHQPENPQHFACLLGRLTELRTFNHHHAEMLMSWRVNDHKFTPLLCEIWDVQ
Sequence of Peroxisome proliferator-activated receptor delta (Homo sapiens) (Q03181 whole entry, looked up): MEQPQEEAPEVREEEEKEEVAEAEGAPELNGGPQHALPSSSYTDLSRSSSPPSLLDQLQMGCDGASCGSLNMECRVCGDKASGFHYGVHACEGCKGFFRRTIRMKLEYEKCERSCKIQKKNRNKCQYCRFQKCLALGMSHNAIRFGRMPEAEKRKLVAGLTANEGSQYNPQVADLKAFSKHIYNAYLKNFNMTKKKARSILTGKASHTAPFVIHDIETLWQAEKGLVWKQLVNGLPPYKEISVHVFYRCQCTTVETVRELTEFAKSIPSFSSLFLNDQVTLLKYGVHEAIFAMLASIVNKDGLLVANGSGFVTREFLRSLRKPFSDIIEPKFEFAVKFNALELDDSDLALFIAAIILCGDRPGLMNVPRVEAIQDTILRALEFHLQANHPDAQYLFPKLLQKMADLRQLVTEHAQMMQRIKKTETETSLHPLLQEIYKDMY
Sequence of Peroxisome proliferator-activated receptor gamma (Homo sapiens) (P37231 whole entry, looked up): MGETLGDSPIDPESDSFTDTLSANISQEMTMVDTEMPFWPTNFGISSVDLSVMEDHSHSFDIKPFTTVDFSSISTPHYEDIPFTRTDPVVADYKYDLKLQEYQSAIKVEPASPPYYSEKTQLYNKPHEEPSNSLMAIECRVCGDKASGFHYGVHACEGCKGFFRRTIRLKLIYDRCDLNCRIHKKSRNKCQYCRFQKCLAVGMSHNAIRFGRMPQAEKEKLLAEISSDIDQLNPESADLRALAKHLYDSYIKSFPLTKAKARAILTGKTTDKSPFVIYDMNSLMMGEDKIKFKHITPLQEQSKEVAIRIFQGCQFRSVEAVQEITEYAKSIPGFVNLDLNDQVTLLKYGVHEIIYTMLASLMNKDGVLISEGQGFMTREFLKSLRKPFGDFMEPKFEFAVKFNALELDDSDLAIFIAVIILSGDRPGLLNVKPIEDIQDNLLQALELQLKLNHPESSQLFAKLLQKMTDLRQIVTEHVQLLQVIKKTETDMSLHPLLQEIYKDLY

O=C(Nc1ccc(Cl)cc1)Nc1ccc(Cl)c(C(F)(F)F)c1
inactive: [1] | [7]
active: [2] 8.41 µM | [3] 16.8 µM | [4] 9.44 µM | [5] 13.3 µM | [6] 26.6 µM | [8] 16.8 µM

Cc1ccc(-n2[nH]c(C)c(N=Nc3cccc(-c4cccc(C(=O)O)c4)c3O)c2=O)cc1C
active: [2] 2.37 µM | [5] 26.6 µM
inactive: [3] | [4] | [7] | [8]

CC(C)(C)c1cc(/C=C2\SC(=N)NC2=O)cc(C(C)(C)C)c1O
active: [2] 43.6 µM | [3] 24.3 µM | [4] 43.6 µM | [5] 21.9 µM | [9] 43.6 µM
inactive: [1]

NC(=O)C(=O)N/N=C/c1ccc([N+](=O)[O-])o1
inactive: [10] | [2] | [3] | [5] | [12] | [13] | [6] | [9] | [8]
active: [11] 29.8 µM

CC(CN(C)C)CN1c2ccccc2CCc2ccccc21 (stereo not given)
active: [5] 26.6 µM | [13] 29.8 µM | [9] 8.41 µM
not listed: [2] | [8] | [12] | [17] | [18]
inactive: all other assays above

CC(C)(c1cc(Br)c(O)c(Br)c1)c1cc(Br)c(O)c(Br)c1
inactive: [10] | [9] | [7] | [8]
active: [2] 54.8 µM and 43.5 µM and 46.3 µM | [11] 23 µM | [3] 60.9 µM and 57.9 µM

O=C1Nc2ccc(Cl)cc2[C@@](C#CC2CC2)(C(F)(F)F)O1
active: [11] 13.3 µM | [4] 5.31 µM
inactive: [10] | [17] | [3] | [12] | [13] | [6] | [9] | [16]

COC(=O)[C@]1(C)CCC[C@@]2(C)[C@H]1CC=C1C=C(C(C)C)CC[C@@H]12
active: [2] 54.9 µM | [11] 61.1 µM
inactive: [10] | [3] | [13] | [16]

CCCCCCCC/C=C\CCCCCCCC(=O)N(C)CC(=O)O
active: [4] 21.9 µM | [5] 38.9 µM | [9] 38.9 µM | [8] 54.9 µM
inactive: [1]

CN1CCN(C2Cc3ccccc3Sc3ccc(Cl)cc32)CC1 (stereo not given)
active: [18] 29.8 µM | [2] 29.8 µM | [3] 29.8 µM | [5] 26.6 µM | [9] 26.6 µM | [8] 29.8 µM
inactive: [1] | [12] | [7] | [16]

CCc1ccc(O)c(C(C)(C)C)c1
inactive: [1] | [10] | [4] | [12] | [9] | [8] | [15]

COc1cc(C(C)C)c2c(c1)S(=O)(=O)N(COc1cc(=O)n3cccc(OCCN4CCCCC4)c3n1)C2=O
inactive: [1] | [17] | [2] | [3] | [4] | [14] | [5] | [9] | [8]

COC(=O)C1=C(C)NC(C)=C(C(=O)OCCCN2CCC(c3ccccc3)(c3ccccc3)CC2)C1c1cccc([N+](=O)[O-])c1 (stereo not given)
inactive: [4]
active: [10] 29.8 µM | [2] 33.5 µM | [5] 10.6 µM | [13] 11.9 µM | [9] 11.9 µM | [8] 26.6 µM

O=C(NO)c1ccccc1
inactive: [1] | [10] | [4] | [14]

CC(NCCC(c1ccccc1)c1ccccc1)c1ccccc1 (stereo not given)
inactive: [1] | [7] | [8] | [15]
active: [10] 26.6 µM | [2] 23.7 µM | [3] 33.5 µM | [5] 29.8 µM | [13] 8.41 µM | [9] 23.7 µM

O=C(Nc1ccc(Cl)c(Cl)c1)c1cc(Cl)cc(Cl)c1O
inactive: [10]
active: [1] 0.109 µM | [2] 0.49 µM | [3] 24.3 µM | [5] 5.49 µM | [13] 11 µM | [9] 3.89 µM | [8] 13.8 µM

CCCCCCC(C)OC(=O)COc1nc(F)c(Cl)c(N)c1Cl (stereo not given)
inactive: [10] | [11] | [3] | [12] | [6] | [9] | [8] | [15]

C[n+]1c2cc(N)ccc2cc2ccc(N)cc21 (tested in a mixture with another compound)
active: [1] 9.44 µM | [4] 29.8 µM | [9] 15 µM
inactive: [3] | [14] | [8]
